# Measured values taken from PubChem BioAssay (EPA / NIEHS).
# Where “and” joins values, the source holds several entries; their conditions need not be identical. Equal entries are not always repeated. Some compounds were tested as several samples or in several runs, with calls that do not always agree. Calls of active or inactive are those of the source. How the source made its calls: active means hit-call score of the fitted dose curve at least 0.9, where 1 is the maximum; inactive means score below 0.9.
# Legend:
# [1] = ATG_GLI_CIS: Attagene CIS-FACTORIAL HepG2 Assay for human Zinc Finger Protein GLI1 (AID 2282945); details: HepG2, Attagene cis-factorial reporter mRNA, GLI element; actives raise or lower the signal
# In short: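 Bidirectional curve fits relative to DMSO, using reporter mRNA levels from RT-PCR plus capillary electrophoresis. Cells were HepG2 transiently carrying cis-regulated reporter constructs, harvested 24 h after dosing.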
# [2] = ATG_ISRE_CIS: Attagene CIS-FACTORIAL HepG2 Assay for human Interferon Regulatory Factor 1 (IRF1) binding to an Interferon-Stimulated Response Element (ISRE) (AID 2282948); details: HepG2 ISRE cis-reporter (Attagene), mRNA transcription readout; actives raise or lower the signal
# In short: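 Transfected HepG2 (multiple reporter transcription units, cis elements) dosed 24 h. RNA → oligo(dT) RT → PCR → 6-FAM primer extension → HpaI → CE. DMSO = negative control/baseline.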
# [3] = ATG_M_32_CIS: Attagene CIS-FACTORIAL HepG2 Assay for M32 Transcription Factor (Internal Marker) (AID 2282949); details: HepG2 Attagene cis-factorial M32 reporter, mRNA; actives raise or lower the signal;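 further: background control marker of the multiplexed CIS panel rather than a real target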
# In short: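 Fluorescent capillary electrophoresis peaks of HpaI-digested, FAM-labelled RT-PCR reporter products give the signal. Source: transiently transfected human liver HepG2 cells, 24 h after chemical dosing; bidirectional fitting against DMSO.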
# [4] = ATG_M_06_CIS: Attagene CIS-FACTORIAL HepG2 Assay for M06 Transcription Factor (Internal Marker) (AID 2282950); details: HepG2 Attagene CIS-FACTORIAL M06 internal marker reporter; actives raise or lower the signal
# In short: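 Steps: transfect HepG2 with multiplexed cis-element reporter constructs; dose chemical 24 h; extract RNA with DNase treatment; reverse-transcribe, PCR-amplify, 6-FAM label, HpaI digest; separate fragments by capillary electrophoresis. Activity fitted both directions versus DMSO.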
# [5] = target: Hypoxia-inducible factor 1-alpha (Homo sapiens) (UniProt Q16665); assay: ATG_HIF1a_CIS: Attagene CIS-FACTORIAL HepG2 Assay for human Hypoxia Inducible Factor 1 (HIF1A) (AID 2282951); details: HepG2 Attagene cis-factorial HIF1a reporter transcription; actives raise or lower the signal
# Chain of Hypoxia-inducible factor 1-alpha (Homo sapiens) (Q16665 whole entry, looked up): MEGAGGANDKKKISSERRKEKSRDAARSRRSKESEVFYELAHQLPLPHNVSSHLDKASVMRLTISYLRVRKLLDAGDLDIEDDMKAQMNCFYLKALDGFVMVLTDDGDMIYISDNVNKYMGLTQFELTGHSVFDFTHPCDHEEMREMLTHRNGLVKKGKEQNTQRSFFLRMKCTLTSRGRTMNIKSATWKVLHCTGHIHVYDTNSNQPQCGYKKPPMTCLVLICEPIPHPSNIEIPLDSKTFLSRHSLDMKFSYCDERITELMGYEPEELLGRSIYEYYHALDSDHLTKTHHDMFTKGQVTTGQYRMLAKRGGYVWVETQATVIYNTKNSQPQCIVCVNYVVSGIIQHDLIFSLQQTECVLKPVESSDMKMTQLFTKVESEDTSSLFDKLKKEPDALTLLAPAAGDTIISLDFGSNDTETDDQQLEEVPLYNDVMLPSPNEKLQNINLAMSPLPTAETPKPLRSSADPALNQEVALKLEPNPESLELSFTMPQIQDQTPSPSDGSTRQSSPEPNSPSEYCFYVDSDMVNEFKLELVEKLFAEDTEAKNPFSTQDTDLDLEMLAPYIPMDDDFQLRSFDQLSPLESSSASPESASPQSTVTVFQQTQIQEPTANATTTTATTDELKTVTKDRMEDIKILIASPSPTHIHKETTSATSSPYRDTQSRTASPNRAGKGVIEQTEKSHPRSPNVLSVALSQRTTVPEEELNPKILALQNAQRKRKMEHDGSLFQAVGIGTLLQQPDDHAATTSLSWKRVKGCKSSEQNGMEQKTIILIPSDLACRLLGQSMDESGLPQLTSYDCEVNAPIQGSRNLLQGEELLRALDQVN
# In short: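 Cis-element reporter constructs were transiently transfected into HepG2 cells, which were treated for 24 h; reporter RNA was reverse-transcribed, amplified, labelled and resolved by capillary electrophoresis.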
# [6] = target: Hepatocyte nuclear factor 6 (Homo sapiens) (UniProt Q9UBC0); assay: ATG_HNF6_CIS: Attagene CIS-FACTORIAL HepG2 Assay for human Hepatocyte Nuclear Factor 6 (HNF6) (AID 2282952); details: HepG2 Attagene cis-factorial HNF6 reporter transcription; actives raise or lower the signal
# Chain of Hepatocyte nuclear factor 6 (Homo sapiens) (Q9UBC0 whole entry, looked up): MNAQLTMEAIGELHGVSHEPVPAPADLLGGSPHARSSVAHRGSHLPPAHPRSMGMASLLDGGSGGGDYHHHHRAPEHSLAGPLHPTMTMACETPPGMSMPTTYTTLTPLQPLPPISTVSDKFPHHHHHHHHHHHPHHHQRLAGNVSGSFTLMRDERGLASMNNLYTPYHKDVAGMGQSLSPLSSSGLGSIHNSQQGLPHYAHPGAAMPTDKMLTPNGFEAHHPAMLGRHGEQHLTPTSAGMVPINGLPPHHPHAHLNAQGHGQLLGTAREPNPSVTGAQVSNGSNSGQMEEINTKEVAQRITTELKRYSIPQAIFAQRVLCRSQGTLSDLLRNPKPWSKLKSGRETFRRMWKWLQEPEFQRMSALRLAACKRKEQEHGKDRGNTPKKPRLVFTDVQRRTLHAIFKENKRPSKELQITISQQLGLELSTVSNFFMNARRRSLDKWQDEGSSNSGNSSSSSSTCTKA
# In short: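 Cells are HepG2 carrying transiently transfected cis-promoter reporter units. Treatment lasts 24 h, after which reporter transcripts are reverse-transcribed, amplified, FAM-labelled and sized by capillary electrophoresis. DMSO serves as baseline.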
# [7] = ATG_MRE_CIS: Attagene CIS-FACTORIAL HepG2 Assay for human Metal Responsive Element (MRE) (AID 2282954); details: HepG2 MRE cis-reporter transcription, Attagene multiplex; actives raise or lower the signal
# In short: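 Transient MRTU transfection of HepG2 (FuGene 6); 24 h dosing; total RNA → oligo(dT) RT, PCR, 6-FAM primer extension, HpaI cut, CE. Bidirectional fit vs DMSO.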
# [8] = ATG_GRE_CIS: Attagene CIS-FACTORIAL HepG2 Assay for human Glucocorticoid Response Elements (GRE) (AID 2282947); details: HepG2 GRE cis-reporter, Attagene multiplex mRNA; actives raise or lower the signal
# In short: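 Transient MRTU transfection of human HepG2 liver cells; cis-regulated reporters report endogenous factors. 24 h dosing → RNA isolation → RT-PCR → 6-FAM primer extension → HpaI cut → CE fragment analysis. Bidirectional fit, DMSO negative control.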
# [9] = target: Bile acid receptor (Homo sapiens) (UniProt Q96RI1); assay: ATG_IR1_CIS: Attagene CIS-FACTORIAL HepG2 Assay for human Nuclear Receptor Subfamily 1 Group H Member 4 (NR1H4), IR1 submotif (AID 2282946); details: IR1 reporter transcription, actives raise or lower the signal
# Chain of Bile acid receptor (Homo sapiens) (Q96RI1 whole entry, looked up, the tested form may be a part): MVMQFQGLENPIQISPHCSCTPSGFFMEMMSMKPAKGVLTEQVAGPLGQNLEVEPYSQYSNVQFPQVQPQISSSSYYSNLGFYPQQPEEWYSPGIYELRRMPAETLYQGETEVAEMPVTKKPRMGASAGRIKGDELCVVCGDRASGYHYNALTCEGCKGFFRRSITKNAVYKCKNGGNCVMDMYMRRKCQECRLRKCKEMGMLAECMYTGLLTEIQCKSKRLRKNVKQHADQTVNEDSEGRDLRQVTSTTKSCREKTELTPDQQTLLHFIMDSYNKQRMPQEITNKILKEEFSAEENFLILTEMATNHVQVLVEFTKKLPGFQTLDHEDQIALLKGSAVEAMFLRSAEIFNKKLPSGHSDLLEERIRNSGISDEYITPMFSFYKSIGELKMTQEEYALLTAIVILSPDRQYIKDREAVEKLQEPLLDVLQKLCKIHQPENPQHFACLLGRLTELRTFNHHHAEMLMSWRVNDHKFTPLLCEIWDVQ
# In short: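 Cells (human HepG2) carry transiently transfected cis-promoter reporter transcription units. Compounds are incubated 24 h, total RNA is reverse-transcribed and amplified, and labelled fragments are resolved by capillary electrophoresis. Curves use DMSO as baseline.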
# [10] = target: Heat shock factor protein 1 (Homo sapiens) (UniProt Q00613); assay: ATG_HSE_CIS: Attagene CIS-FACTORIAL HepG2 Assay for human Heat Shock Transcription Factor 1 (HSE) (AID 2282953); details: HepG2 HSE cis-reporter, Attagene RNA transcription; actives raise or lower the signal
# Chain of Heat shock factor protein 1 (Homo sapiens) (Q00613 whole entry, looked up, the tested form may be a part): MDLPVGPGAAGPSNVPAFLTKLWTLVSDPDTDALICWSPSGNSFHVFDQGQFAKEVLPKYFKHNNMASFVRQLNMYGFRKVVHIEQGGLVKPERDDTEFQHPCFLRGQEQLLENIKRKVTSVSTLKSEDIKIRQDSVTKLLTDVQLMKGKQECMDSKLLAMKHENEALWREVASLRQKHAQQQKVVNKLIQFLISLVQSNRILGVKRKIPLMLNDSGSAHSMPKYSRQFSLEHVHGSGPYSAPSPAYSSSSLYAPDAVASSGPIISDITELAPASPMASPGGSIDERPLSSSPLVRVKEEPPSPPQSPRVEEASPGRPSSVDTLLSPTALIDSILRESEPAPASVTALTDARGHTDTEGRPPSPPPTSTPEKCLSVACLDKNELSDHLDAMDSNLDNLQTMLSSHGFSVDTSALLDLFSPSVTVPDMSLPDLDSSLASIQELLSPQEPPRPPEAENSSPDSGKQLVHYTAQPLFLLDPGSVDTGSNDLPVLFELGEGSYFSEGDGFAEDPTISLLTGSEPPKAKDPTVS
# In short: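 Cells were transfected with cis-element-driven reporter constructs, dosed for 24 h, then total RNA was reverse-transcribed and reporter cDNA amplified, FAM-labelled and digested with HpaI. Fragments were resolved by capillary electrophoresis; gain or loss was fitted against DMSO.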
smiles,measurement,setting,value
O=[N+]([O-])c1ccc(O)cc1,outcome,[1],inactive
same,outcome,[2],inactive
same,outcome,[3],inactive
same,outcome,[4],inactive
same,AC50,[5],151 µM (active)
same,outcome,[5],inactive
same,outcome,[6],inactive
same,outcome,[7],inactive
CCCCCCCC(=O)O,outcome,[1],inactive
same,outcome,[8],inactive
same,outcome,[2],inactive
same,outcome,[3],inactive
same,outcome,[4],inactive
same,outcome,[5],inactive
same,outcome,[6],inactive
same,outcome,[7],inactive
c1ccc2c(c1)ccc1ccccc12,outcome,[1],inactive
same,outcome,[9],inactive
same,outcome,[8],inactive
same,outcome,[2],inactive
same,outcome,[3],inactive
same,outcome,[4],inactive
same,AC50,[5],26.9 µM (active)
same,outcome,[6],inactive
same,outcome,[7],inactive
CCOC(=O)CC(O)(CC(=O)OCC)C(=O)OCC,outcome,[1],inactive
same,outcome,[8],inactive
same,outcome,[2],inactive
same,outcome,[3],inactive
same,outcome,[4],inactive
same,outcome,[5],inactive
same,outcome,[6],inactive
same,outcome,[7],inactive
CCc1ccc(CCOc2ccc(CC3SC(=O)NC3=O)cc2)nc1 (centres undefined),outcome,[1],inactive
same,outcome,[8],inactive
same,outcome,[2],inactive
same,outcome,[3],inactive
same,outcome,[4],inactive
same,outcome,[5],inactive
same,outcome,[6],inactive
same,outcome,[10],inactive
same,outcome,[7],inactive
OC1CCCCC1,outcome,[1],inactive
same,outcome,[8],inactive
same,outcome,[2],inactive
same,outcome,[3],inactive
same,outcome,[4],inactive
same,outcome,[5],inactive
same,outcome,[6],inactive
same,outcome,[10],inactive
same,outcome,[7],inactive
C[C@@H]1C[C@H]2[C@@H]3CCC4=CC(=O)C=C[C@]4(C)[C@@]3(F)[C@@H](O)C[C@]2(C)[C@@]1(O)C(=O)COP(=O)(O)O,outcome,[1],inactive
same,AC50,[8],77.6 nM (active) [middle of 4 runs]
same,outcome,[2],inactive
same,outcome,[3],inactive
same,outcome,[4],inactive
same,outcome,[5],inactive
same,outcome,[6],inactive
same,outcome,[7],inactive
C#C[C@]1(O)CC[C@H]2[C@@H]3CCC4=CC(=O)CC[C@@H]4[C@H]3CC[C@@]21C,outcome,[1],inactive
same,outcome,[8],inactive
same,outcome,[2],inactive
same,outcome,[3],inactive
same,outcome,[4],inactive
same,outcome,[10],inactive
same,outcome,[7],inactive
FC(F)(I)C(F)(F)C(F)(F)C(F)(F)C(F)(F)C(F)(F)I,outcome,[1],inactive
same,outcome,[9],inactive
same,AC50,[8],18.1 µM (active)
same,outcome,[2],inactive
same,outcome,[3],inactive
same,outcome,[4],inactive
same,outcome,[5],inactive
same,outcome,[6],inactive
same,outcome,[7],inactive
CCCCC(CC)COC(=O)CCCCC(=O)OCc1ccccc1 (centres undefined),outcome,[1],inactive
same,outcome,[9],inactive
same,outcome,[8],inactive
same,outcome,[2],inactive
same,outcome,[3],inactive
same,outcome,[4],inactive
same,outcome,[5],inactive
same,outcome,[6],inactive
same,outcome,[7],inactive
CCCCCCCCC(=O)O,outcome,[1],inactive
same,outcome,[8],inactive
same,outcome,[2],inactive
same,outcome,[3],inactive
same,outcome,[4],inactive
same,outcome,[5],inactive
same,outcome,[6],inactive
same,outcome,[7],inactive
Cc1ccc(S(=O)(=O)O)c(C)c1,outcome,[1],inactive
same,outcome,[8],inactive
same,outcome,[2],inactive
same,outcome,[3],inactive
same,outcome,[4],inactive
same,outcome,[5],inactive
same,outcome,[6],inactive
same,outcome,[7],inactive
CN(C)C=O,outcome,[1],inactive
same,outcome,[9],inactive
same,outcome,[2],inactive
same,outcome,[3],inactive
same,outcome,[4],inactive
same,outcome,[5],inactive
same,outcome,[6],inactive
same,outcome,[10],inactive
same,outcome,[7],inactive
CCC(C)(C)C1CCC(O)CC1 (centres undefined),outcome,[1],inactive
same,outcome,[2],inactive
same,outcome,[3],inactive
same,outcome,[4],inactive
same,outcome,[5],inactive
same,outcome,[6],inactive
same,outcome,[7],inactive
CCCCCCCCCCCCCCCS(=O)(=O)Oc1ccccc1,outcome,[1],inactive
same,outcome,[9],inactive
same,outcome,[8],inactive
same,outcome,[2],inactive
same,outcome,[3],inactive
same,outcome,[4],inactive
same,outcome,[5],inactive
same,outcome,[6],inactive
same,outcome,[7],inactive
NC(=O)N(O)[C@@H]1C=C[C@H](Oc2cccc(Oc3ccc(F)cc3)c2)C1,outcome,[1],inactive
same,outcome,[9],inactive
same,outcome,[8],inactive
same,outcome,[2],inactive
same,outcome,[3],inactive
same,outcome,[4],inactive
same,outcome,[5],inactive
same,outcome,[6],inactive
same,AC50,[7],33 µM (active)
c1ccc2c(c1)Cc1ccccc1-2,outcome,[1],inactive
same,outcome,[9],inactive
same,outcome,[8],inactive
same,outcome,[2],inactive
same,outcome,[3],inactive
same,outcome,[4],inactive
same,outcome,[5],inactive
same,outcome,[6],inactive
same,outcome,[7],inactive
CC(C)(C)c1ccc(O)c(C(C)(C)C)c1,outcome,[1],inactive
same,AC50,[9],5.79 µM (active)
same,outcome,[8],inactive
same,outcome,[2],inactive
same,outcome,[3],inactive
same,outcome,[4],inactive
same,outcome,[5],inactive
same,outcome,[6],inactive
same,outcome,[7],inactive
CCN(CC)CCNc1ccc(CNC=O)c2sc3ccc(OC)cc3c(=O)c12,outcome,[1],inactive
same,AC50,[9],1.19 µM (active)
same,AC50,[8],1.85 µM (active)
same,outcome,[2],inactive
same,outcome,[3],inactive
same,outcome,[4],inactive
same,AC50,[5],0.515 µM (active)
same,AC50,[6],0.947 µM (active)
same,outcome,[7],inactive
CC1=C(/C=C/C(C)=C/C=C/C(C)=C/C(=O)O)C(C)(C)CCC1,outcome,[1],inactive
same,outcome,[8],inactive
same,AC50,[2],54.4 µM (active) and 106 µM (active)
same,outcome,[3],inactive
same,outcome,[4],inactive
same,outcome,[6],inactive
same,AC50,[10],50.5 µM (active) and 93 µM (active)
same,AC50,[7],39.7 µM (active) and 55 µM (active)
